Screening data (PubChem BioAssay)
IL1B secr inh: blocks inflammasome-driven IL-1 beta release. hit rate 4.7% among 360,000. THP-1 LPS/ATP IL-1B secretion, AlphaLISA, 16 h; hits give low values. activity change, % at 57.5 µM; in the data active means activity change below about -50%; inconclusive means mostly about -30% to -49%
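Secreted IL-1B measured by AlphaLISA bead assay after 16 h compound exposure of THP-1 cells; compounds (final up to 57.5 uM) added 1 h before LPS (250 ng/mL) and ATP (1.25 mM) stimulation; lower signal means less secretion.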
HT1080 IDH1KD tx: HT-1080 IDH1 knockdown cell toxicity (counter line) | AID 686971 | HT-1080 IDH1 knockdown viability, ATP luminescence, 48 h | hit rate 2% among 360,000 | Potency, µM (highest dose often 46.1 µM), inactives show at the highest dose activity, negative = toxicity, usual class: cytotoxic;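 further: potency means the concentration at half of the fitted maximal effect; 0% = DMSO wells and -100% = cell-free medium wells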
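CellTiter-Glo luminescence after 48 h compound exposure at 37 degrees C of IDH1-knockdown HT-1080 cells in 5% FBS RPMI. %Activity scaled between DMSO wells and cell-free media wells, with curves fitted and assigned curve classes.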
DT40 TDP1 CPT: DT40-hTDP1 cell growth loss with CPT | Potency, µM (top dose mostly 46.2 µM), for inactives: at the highest dose activity change, negative = growth inhibition, actives largely listed as inhibitors | hit rate 12% among 420,000 | chicken DT40 Tdp1-/-;hTDP1 cells + 20 nM CPT, ATP luminescence, 48 h; further: potency means the concentration at half of the fitted maximal effect; nearly all actives have a fitted effect of over 55% in size
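Cell growth measured by CellTiter-Glo luminescence after a minimum 48 h, 37 C compound exposure with 20 nM CPT in Tdp1-knockout DT40 cells stably expressing hTDP1, seeded 400/well; qHTS titration format.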
DT40 TDP1 no CPT: qHTS for Inhibitors of human tyrosyl-DNA phosphodiesterase 1 (TDP1): qHTS in cells in absence of CPT; DT40 Tdp1-/- hTDP1 cells, no CPT, ATP luminescence, 48 h; hit rate 15% among 420,000; Potency, µM (top dose mostly 46.2 µM), for inactives: top-dose activity change, negative = growth inhibition, hits mostly inhibitors; further: potency means the concentration at half of the fitted maximal effect; nearly all actives have a fitted effect of over 55% in size
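Readout: luminescence from CellTiter-Glo after 30 min in the dark at RT. Cells: DT40 Tdp1-/- with stable hTDP1, 400/well. Exposure: compounds alone, ≥48 hr, 37 °C.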
HT1080NT lethal: kills 2HG-producing HT-1080-NT fibrosarcoma cells | HT-1080-NT fibrosarcoma viability, CellTiter-Glo ATP luminescence, 48 h | Potency, µM (highest dose often 46.1 µM), inactives show at the highest dose activity, negative = less viability, most hits filed as cytotoxic | hit rate 1.6% among 360,000 | AID 686970;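 further: NT is the 2HG producing partner of a matched IDH1 knockdown line; potency means the concentration at half of the fitted maximal effect; 0% = DMSO-treated cells and -100% = media-only wells without cells; nearly all actives have a fitted effect of over 55% in size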
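750 cells/well, RPMI + 5% FBS; 2 h settle, compound pin-transfer, 48 h at 37 degrees C. CellTiter-Glo 10 min RT, luminescence. Normalized to DMSO and media-only wells.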
* = called active by the depositor; ? = inconclusive; / = not tested or not shown; [ ] = another dose, or the depositor's remark. The list is not random: actives were taken first. Their share in the collection is about 19%. Unless noted, the call rests on the fitted dose curve; in most records, active means well fitted curve in the direction sought with a large enough effect; inconclusive means small, poorly fitted or top-dose-only effect, or another doubt; inactive means no such curve, though single readings can be large; an effect the other way counts as inactive or inconclusive. Unless noted, on the % scale 0 is the no-effect control and ±100 the full control effect.

SMILES	IL1B secr inh	HT1080 IDH1KD tx	DT40 TDP1 CPT	DT40 TDP1 no CPT	HT1080NT lethal
O=C(Cn1ncc(Cl)c(Cl)c1=O)N1CCc2ccccc21	-109.5*	2.91µM*	4.61µM*	6.51µM*	4.61µM*
CN(C)S(=O)(=O)c1cccc(NC(=O)COc2ccccc2C(=O)NCc2ccccc2)c1	-7.3	-0.2%	16.4µM*	?	-5.0%
CN(C)c1ccc(Sc2ccc3nc(N)nc(N)c3c2)cc1	-15.5	1.64µM*	1.84µM*	0.651µM*	2.31µM*
O=C(NCC(=O)N(Cc1cccs1)C(C(=O)NC1CCCCC1)c1ccco1)c1ccco1 (configuration not stated)	-4.6	5.6%	-19.1%	-25.2%	7.5%
COc1ccc(CN2C(=O)C(O)(CC(=O)c3c(C)n[nH]c3C)c3ccccc32)cc1OC (configuration not stated)	0.0	3.2%	?	?	0.9%
NC(Cc1cnc[nH]1)c1csc(Nc2ccc(C(F)(F)F)cn2)n1 (configuration not stated)	21.8	0.0%	-21.3%	-25.8%	0.2%
C[C@H](CO)N1C[C@H](C)[C@H](CN(C)C(=O)c2ccc3ccn(C)c3c2)OCc2cnnn2CCCC1=O	-7.4	15.9%	-4.5%	-23.9%	3.2%
Cc1ccnc(N(C(=O)Nc2ccccc2)C2=NCC(C)(C)S2)c1	79.6	3.5%	39.6%	-0.4%	10.0%
Cc1ccc(C(=O)Nc2cccc(N3C(=O)C4CCC(C)CC4C3=O)c2)cc1 (configuration not stated)	2.7	-8.7%	-2.4%	-22.3%	-4.2%
CCCCn1c(NCc2ccc3c(c2)OCO3)nc2ccccc21	-51.1*	-28.8%	?	25.9µM*	-27.0%
Cc1ccccc1C(=O)N1CCC(C(=O)Nc2ccc(C)c(S(=O)(=O)N3CCCCC3)c2)CC1	-26.0	-10.2%	13µM*	5.8µM*	-1.4%
CCCCCn1c(C(C)NC(=O)CCC)nc2ccccc21 (configuration not stated)	24.8	1.9%	11.6µM*	18.4µM*	-8.8%
COc1ccccc1C1CN(CCNC(=O)c2cnsn2)Cc2ccccc2O1 (configuration not stated)	/	/	-7.3%[9.04 µM]	-56.6%	/
CCOC(=O)N1CCN(c2nc(-c3ccc(Cl)cc3)cs2)CC1	-1.4	28.8%	-26.2%	?	5.6%
[O-][n+]1ccccc1SSc1cccc[n+]1[O-]	/	/	0.106µM*	0.119µM*	/
COc1ccccc1N1CCN(C(=O)CSc2nnc(NC(=O)C(C)C)s2)CC1	-14.0	0.9%	?	?	16.7%
COc1ccc(/C=C/c2ccnc3ccccc23)c(OC)c1	/	/	22.4µM*	17.8µM*	/
CCc1c(O)cc(=O)n(-c2ccccc2)c1-c1ccccc1	18.0	-6.3%	-3.8%	2.1%	-0.4%
O=C1C(=O)c2ccccc2C(O)=C1CCCCl	-66.6*	?	5.8µM*	4.11µM*	16.4µM*
CCC(Oc1ccccc1)C(=O)OCC(=O)Nc1sccc1C(N)=O (configuration not stated)	-17.2	-3.1%	?	?	-3.5%
CSc1ncc(C(=O)Nc2ccc(Br)cn2)c(C)n1	46.5	-26.3%	16.4µM*	?	-21.3%
Cc1noc(C)c1S(=O)(=O)N1CCC(C(=O)N2CCN(c3ccccc3Cl)CC2)CC1	-5.6	-4.9%	?	20.6µM*	-1.0%
